Here are results for 39 molecules from PubChem BioAssay (NCATS).

Results filed as inconclusive are left out. Where a structure was tested more than once in an assay, its records may differ in their call. Values without a mark were called inactive. The source made the active and inactive calls. Calls come from the whole dose curve; as a rule, active = well fitted curve in the direction sought with a large enough effect; inconclusive = small, poorly fitted or top-dose-only effect, or another doubt; inactive = no such curve, though single readings can be large; an effect the other way counts as inactive or inconclusive.
% is set by controls: 0 for no effect and ±100 for the full control effect.

Chain of Ubiquitin carboxyl-terminal hydrolase 1 (Homo sapiens) (O94782 whole entry, looked up): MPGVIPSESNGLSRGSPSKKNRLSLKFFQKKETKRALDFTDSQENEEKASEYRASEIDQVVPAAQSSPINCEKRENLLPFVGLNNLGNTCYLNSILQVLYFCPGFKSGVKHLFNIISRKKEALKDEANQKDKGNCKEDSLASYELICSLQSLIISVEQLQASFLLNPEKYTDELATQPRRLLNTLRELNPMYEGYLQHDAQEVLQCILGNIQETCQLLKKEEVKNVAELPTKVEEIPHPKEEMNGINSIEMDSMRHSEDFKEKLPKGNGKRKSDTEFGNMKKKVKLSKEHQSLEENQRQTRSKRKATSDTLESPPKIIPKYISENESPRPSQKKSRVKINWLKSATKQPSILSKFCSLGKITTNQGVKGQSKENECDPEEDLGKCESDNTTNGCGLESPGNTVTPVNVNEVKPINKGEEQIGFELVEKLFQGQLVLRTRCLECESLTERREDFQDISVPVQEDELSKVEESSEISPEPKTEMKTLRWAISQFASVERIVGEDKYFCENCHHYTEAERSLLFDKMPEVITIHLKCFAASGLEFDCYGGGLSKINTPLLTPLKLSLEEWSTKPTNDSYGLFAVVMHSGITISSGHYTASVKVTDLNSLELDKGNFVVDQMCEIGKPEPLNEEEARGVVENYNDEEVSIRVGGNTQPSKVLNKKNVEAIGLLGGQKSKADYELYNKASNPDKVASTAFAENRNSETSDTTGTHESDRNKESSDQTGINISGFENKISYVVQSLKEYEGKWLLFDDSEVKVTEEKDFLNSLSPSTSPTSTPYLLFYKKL

One experiment addresses Ubiquitin carboxyl-terminal hydrolase 1 (Homo sapiens) (UniProt O94782). In words: Inhibitors of USP1/UAF1: Pilot qHTS (AID 504865).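 For activity change, negative = inhibition: rhodamine fluorescence freed from ubiquitin-rhodamine substrate followed over time; top concentration of the series differs between compounds.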 Note: nearly all actives have a fitted effect of over 35% in size. Note: potency is the fitted concentration of half-maximal effect. Conditions: purified USP1/UAF1, Ub-rhodamine cleavage fluorescence; series mostly up to 114 µM; activity change, negative = inhibition: at the top concentration. The gist of the method: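 Enzyme-free wells gave the negative control, while test wells held 1nM USP1/UAF1 preincubated with compound for 15 min at room temperature. Ub-Rho at 150nM final started the reaction, and fluorescence at 480/540 nm was recorded kinetically.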
On to `CC[N+](CC)(CC)CCOc1cccc(OCC[N+](CC)(CC)CC)c1OCC[N+](CC)(CC)CC`, for which the Potency entry was “inactive”.
Consider `CN1C(=O)C(O)N=C(c2ccccc2)c2cc(Cl)ccc21` (stereo not drawn), for which the “activity change, negative = inhibition” value was -1.5%.
Consider `Clc1ccc2c(c1)C(c1ccccc1)=NCc1nncn1-2`, for which the “activity change, negative = inhibition” value is -3.66%.
Still for that read-out and setting: as for `CCC1(c2ccccc2)C(=O)N(COC)C(=O)N(COC)C1=O`, the figure is -2.67%.
The same measure, in the same setting: as for `Cc1nnc2n1-c1ccc(Cl)cc1C(c1ccccc1)=NC2`, the figure is -5.73%; as for `Cc1nnc2n1-c1ccc(Cl)cc1C(c1ccccc1Cl)=NC2`, -0.449%; as for `O=C1Nc2ccc(Cl)cc2C(c2ccccc2Cl)=NC1O` (stereo not drawn), -9.43%.
Same read-out and setting: as for `NNc1ccccc1`, the figure is 0.0447%.
On to `FC1(F)C(F)(F)C(F)(F)C2(F)C(F)(F)C(F)(F)C(F)(F)C(F)(F)C2(F)C1(F)F` (stereo not drawn), for which the Potency was 79.4 µM (active).
For `CN1C(=O)COc2c(C(=O)NC3CN4CCC3CC4)cc(Cl)cc21` (stereo not drawn), the “activity change, negative = inhibition” value was 1.51%.
For the molecule `CN1C(=O)CCS(=O)(=O)C1c1ccc(Cl)cc1` (stereo not drawn), the Potency entry is “inactive”.
The same measure, in the same setting: as for `CC(C)(C)NCC(O)c1ccccc1Cl` (stereo not drawn), the entry is “inactive”.
For the molecule `O=C1CN=C(c2ccccc2)c2cc([N+](=O)[O-])ccc2N1`, the “activity change, negative = inhibition” value is -6.66%.
On to `O=C1c2ccccc2C(=O)c2ccccc21`, for which the Potency result was “inactive”.
As to `COc1c2c(cc3c1OCO3)CCN(C)C2`, the “activity change, negative = inhibition” value is 14.4% [at 54.9 µM].
The same measure, in the same setting: as for `NC(=O)c1cc([N+](=O)[O-])cc([N+](=O)[O-])c1`, the figure is -10.7%; as for `COP(=S)(OC)Oc1ccc(S(=O)(=O)N(C)C)cc1`, -5.16%; as for `CCCCCCC(=O)CCCCCC/C=C/C[C@@H](O)[C@H](O)[C@@](N)(CO)C(=O)O`, 0.843%.
In the case of `Oc1ccc(Cl)cc1`, the Potency entry was “inactive”.
As to `O=C1Nc2ccc(Cl)cc2C(c2ccccc2)=NC1O` (stereo not drawn), the “activity change, negative = inhibition” value is -2.64%.
`NC(=O)CS(=O)C(c1ccccc1)c1ccccc1` (stereo not drawn): the Potency result is “inactive”.
As to `CC(C)(C)c1ccc(O)cc1`, the “activity change, negative = inhibition” value is -6%.
The same measure, in the same setting: as for `COc1cccc([C@@]2(O)CCCC[C@@H]2CN(C)C)c1`, the figure is -4.55%.
`CN1C(=O)NC(=O)C(C)(C2=CCCCC2)C1=O` (stereo not drawn): the Potency entry is “inactive”.
On the same count and under the same terms, as for `Cc1cc(C(C#N)c2ccc(Cl)cc2)c(Cl)cc1NC(=O)c1cc(I)cc(I)c1O` (stereo not drawn), the figure is 50.1 µM (active); as for `CNC(C)(C)Cc1ccccc1`, “inactive”.
Same read-out and setting: as for `O=C1OC(c2ccc(O)c(S(=O)(=O)O)c2)(c2ccc(O)c(S(=O)(=O)O)c2)c2c(Br)c(Br)c(Br)c(Br)c21`, the figure is 50.1 µM (active).
Consider `CCCCC/C=C\C/C=C\C/C=C\C/C=C\CCCC(=O)NCC(=O)O`, for which the Potency was 18.9 µM (active) and the activity change, negative = inhibition was -11.7% [at 11.4 µM].
Take `CC(C)(C)NCC(O)c1cc(Cl)c(N)c(C(F)(F)F)c1` (stereo not drawn): the “activity change, negative = inhibition” value was -11.2%.
On the same count and under the same terms, as for `COc1ccc2c(c1)C13CCCC[C@@H]1C(C2)N(C)CC3` (stereo partly drawn), the figure is 3.31% [at 54.9 µM]; as for `CCC1(c2ccc(N)cc2)CCC(=O)NC1=O` (stereo not drawn), -10%; as for `CN1C(=O)CC(=O)N(c2ccccc2)c2cc(Cl)ccc21`, -5.99%.
On to `CC(C)C[C@H]1C(=O)N2CCC[C@H]2[C@]2(O)O[C@](NC(=O)[C@@H]3C=C4c5cccc6[nH]c(Br)c(c56)C[C@H]4N(C)C3)(C(C)C)C(=O)N12`, for which the “activity change, negative = inhibition” value is -5.67%.
As for `C[C@]12CC[C@@H]3c4ccc(OC(=O)N(CCCl)CCCl)cc4CC[C@H]3[C@@H]1CC[C@@H]2O`, the Potency is 50.1 µM (active).
As for `CCC1(CC)C(=O)C=CNC1=O`, the Potency entry was “inactive”.
With `Nc1nc(N)nc(NC2CC2)n1`, the “activity change, negative = inhibition” value is -0.366%.
Still for that read-out and setting: as for `COC1CC(=C(c2cccs2)c2cccs2)C[N+](C)(C)C1` (stereo not drawn), the figure is -7.07%; as for `O=C(N/N=C/c1ccc([N+](=O)[O-])o1)c1cc([N+](=O)[O-])cc([N+](=O)[O-])c1O`, -4.24%.
For the molecule `CN1CCC(O)(c2ccc(F)cc2)C(C(=O)c2ccc(F)cc2)C1` (stereo not drawn), the “activity change, negative = inhibition” value is -10.1%.

Tested on in the next experiment: not listed separately
In words: qHTS for Inhibitors of ATXN expression: Validation of Cytotoxic Assay (AID 588349). Conditions: cytotoxicity counter-screen for ATXN expression inhibitors, cell viability; series mostly up to 57.1 µM; activity change, negative = cytotoxicity: at the top concentration. The essentials: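 HEK293 cells were dosed with titrated compounds for 72 hr at 37 degrees C. Viability was read by CellTiter Glo luminescence, with intracellular ATP as the marker of cell survival.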
A general note: In qHTS, concentration-response curves come from the screen itself.
Turning to `CN1C(=O)CCS(=O)(=O)C1c1ccc(Cl)cc1` (stereo not drawn), the “activity change, negative = cytotoxicity” value is -1.88%.
As to `CC(C)(C)NCC(O)c1ccccc1Cl` (stereo not drawn), the “activity change, negative = cytotoxicity” value is -17.3%.
On the same count and under the same terms, as for `CCCCC/C=C\C/C=C\C/C=C\C/C=C\CCCC(=O)NCC(=O)O`, the figure is -16.7%; as for `CCC1(c2ccc(N)cc2)CCC(=O)NC1=O` (stereo not drawn), -13%.

Tested on in the next experiment: not listed separately
In words: qHTS for Inhibitors of ATXN expression: Validation (AID 588378). Note: nearly all actives have a fitted effect of over 75% in size. Conditions: cell-based ATXN2 expression reporter assay, luminescence; series mostly up to 57.1 µM; activity change, negative = inhibition: at the top concentration. The gist of the method:
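After a 2 h attachment and 24 h compound incubation, HEK293-ATXN2-FFLuc wells are read for fluorescence at 405 nm excitation/525 nm emission as a viability measure, then for Bright-Glo luminescence reflecting ATXN2 expression.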
As for `CN1C(=O)CCS(=O)(=O)C1c1ccc(Cl)cc1` (stereo not drawn), the “activity change, negative = inhibition” value is -1.84%.
As for `CC(C)(C)NCC(O)c1ccccc1Cl` (stereo not drawn), the “activity change, negative = inhibition” value was -15.2%.
On the same count and under the same terms, as for `CCCCC/C=C\C/C=C\C/C=C\C/C=C\CCCC(=O)NCC(=O)O`, the figure is -9.95%.
On the same count and under the same terms, as for `CCC1(c2ccc(N)cc2)CCC(=O)NC1=O` (stereo not drawn), the figure is -4.47%.
